# The OligoGym collection
# Target: BCL7A
# Assay: pooled miR-30 sensor sort-seq; sequence = guide strand
# Conditions: shRNA
# Also: reference of the scale not given here.
row,Sequence,sensor-assay potency score (higher = more potent)
1,TTCAGGAACATTTTGATTCTTC,-0.0367
2,TGAGCCACACTTCTCGTCCTTG,-0.721
3,TTGTTTTTGTCATCAACCTTGG,-0.192
4,ATTCTGACCACTGCGATCCTGC,-0.637
5,TACTGCTGTACAACACACCAAA,-0.883
6,TAGTAGTTCTGTTCGCACCCAA,0.392
7,TTGAAATTCAGGAACATTTTGA,-0.466
8,TTTAAGACAGAAACCTTTCGGC,0.668
9,TACAGCAGCAACACAAATGGAA,-0.286
10,TTCTCTGAGCTGTTCATCGAAT,-0.798
11,TTTCTCTGAGCTGTTCATCGAA,-0.326
12,TTAGAAAATGGAATCCAGCAGA,-0.0728
13,ATAATGAACATTCCAAACCATG,-1.57
14,AACATTTTGATTCTTCTCGAAG,-1.09
15,TTTTGCAGTCTTGTCATTCTGC,0.59
16,TTGATATCATCTTTGGCCCGGC,-0.0024
17,TTGTACAAACCATATCTACTGA,-0.0617
18,TTGTGGAATGTGTAGCCGCAGC,-1.01
19,TAGGGATGTGTCACCAACGGTC,-0.791
20,TTCATCGAATGTTCCATCGAGG,-0.362

# Target: BDH2
# Assay: as above
# Conditions: shRNA
row,Sequence,sensor-assay potency score (higher = more potent)
1,TTCTTTCTTGTAGAGATGGCGT,-0.55
2,TTGATCATCAGGTACATGCTGC,0.603
3,TTCCATGATGGACAAAACCAGC,-1.2
4,TTTGTTTCTTCTTTGTGACATC,-0.953
5,AAACTGATCAATTTGTTTCTTC,0.524
6,TATTGCCAGATTTCTGAGCAAG,-1.16
7,TTACATAAGCAGATTCATCAGA,0.11
8,TTGGTTGTGCTGTACACACATC,-1.05
9,TTCACAACTCCTTTGACGCTGG,0.0987
10,TTGGACTCATTAATGTCTGTGG,-0.0604
11,TTAAAGAGAACATCAAGTCTCT,0.782
12,TAATATTGCCAGATTTCTGAGC,-0.452

# Target: BEST2
# Assay: as above
# Conditions: shRNA
row,Sequence,sensor-assay potency score (higher = more potent)
1,ATACATCTCGTCCACTGCCAGC,-1.42
2,TTCAGGTTTTCAAACTTCTTGC,-0.208
3,TGGAACTGCATGTCTTCTTTGG,-0.925
4,TACGCTAATCCAGTCATAGTGA,-0.195
5,TAAATCACAAGCTTCTCGAAGT,-0.564
6,AAGCGCTTGAACACCGCGGTGC,0.183
7,ATAAATCACAAGCTTCTCGAAG,-0.809
8,TAGCGCATGAGTGTGCGCCGGT,-0.558
